# KCNQ2 pot = KCNQ2 (rat) channel potentiation; CHO-K1 KCNQ2, FluxOR thallium flux fluorescence; hits give high values; B-score at 10 µM; actives 0.54% (n = 310,000); O88943; AID 2239;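 active means fluorescence ratio B-score at least 3 SD of library B-scores, with initial fluorescence B-score within 3 of them, cut at about 5.3 in these data; same plate scores as AID 2156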;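 further: B-score of peak minus minimum over baseline fluorescence ratio after K+ and Tl+ stimulus; positive B-score means potentiation of KCNQ2 with more thallium influx and brighter signal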
# Target sequence (O88943 whole entry, looked up): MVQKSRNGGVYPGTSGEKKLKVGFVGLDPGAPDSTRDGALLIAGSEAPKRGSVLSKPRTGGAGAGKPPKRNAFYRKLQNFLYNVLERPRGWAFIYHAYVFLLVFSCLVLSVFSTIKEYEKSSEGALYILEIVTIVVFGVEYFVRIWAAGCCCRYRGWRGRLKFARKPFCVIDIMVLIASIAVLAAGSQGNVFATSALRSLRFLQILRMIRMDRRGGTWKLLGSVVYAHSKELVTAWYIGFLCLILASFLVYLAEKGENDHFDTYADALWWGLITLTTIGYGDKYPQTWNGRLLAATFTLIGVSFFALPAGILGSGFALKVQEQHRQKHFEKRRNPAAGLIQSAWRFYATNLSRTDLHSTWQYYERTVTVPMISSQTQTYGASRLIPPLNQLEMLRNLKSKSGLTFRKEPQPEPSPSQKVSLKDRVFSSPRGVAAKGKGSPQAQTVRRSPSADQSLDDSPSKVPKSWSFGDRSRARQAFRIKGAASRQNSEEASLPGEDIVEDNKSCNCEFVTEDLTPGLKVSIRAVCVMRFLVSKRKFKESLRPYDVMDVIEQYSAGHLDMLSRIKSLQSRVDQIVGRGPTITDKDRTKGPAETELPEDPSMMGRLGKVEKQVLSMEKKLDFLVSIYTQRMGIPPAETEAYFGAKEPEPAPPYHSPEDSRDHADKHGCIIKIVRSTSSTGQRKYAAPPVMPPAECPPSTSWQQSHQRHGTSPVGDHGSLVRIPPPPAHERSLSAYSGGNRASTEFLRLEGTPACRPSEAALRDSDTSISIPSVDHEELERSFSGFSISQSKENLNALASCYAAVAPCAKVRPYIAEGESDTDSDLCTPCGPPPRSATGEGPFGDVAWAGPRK
# KCNQ2 block = inhibitors of rat KCNQ2 potassium channel; O88943; CHO-K1 KCNQ2, FluxOR thallium flux, 20 min; hits give low values; B-score at 10 µM; actives 1.1% (n = 310,000);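 active means fluorescence ratio B-score at most minus 3 library SDs, with starting brightness B-score within 2 library SDs, cut at about -5.5 in these data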
# * marks the source's active call; other numbers are inactive results; i = inactive; . = no result given. An excerpt weighted towards active compounds, which were near 1.6% of everything screened.
SMILES,KCNQ2 pot,KCNQ2 block
NS(=O)(=O)c1ccc(NC(=O)c2cc(Cl)sc2Cl)cc1,1.02,i
Cc1ccc(-c2cc(C(=O)Nc3cc(C)on3)c3ccccc3n2)cc1,.,i
Cc1ccc(C(=O)Nc2ccccc2C(=O)N2CC3(C)CC2CC(C)(C)C3)cc1 (centres undefined),-6.06,-6.06*
O=C(COc1cccc2cccnc12)N/N=C/c1cccn1-c1ccc(F)cc1,-7.19,-7.19*
O=S(=O)(Nc1nc2ccccc2nc1Nc1ccc(N2CCOCC2)cc1)c1cc(Cl)ccc1Cl,.,i
O=C(COc1ccc(C(=O)c2ccccc2)cc1)Nc1cccnc1,0.29,i
Clc1nnc(NN=C2CCCC2)c2ccccc12,9.46*,i
CCCCOC(=O)CSC1=C(C#N)C(c2ccccc2OCC)C(C#N)C(=O)N1 (centres undefined),7.13*,i
CC(C)N(Cc1nc(-c2ccc(Cl)cc2)no1)C(=O)CCC1CCCC1,-6.15,-6.15*
Cc1ccc(NCCC(=O)c2cccs2)cc1Cl,.,i
C=CCn1cn[nH]c1=S,-8.35,-8.35*
O=C(c1sc2ccccc2c1Cl)N1CCN(c2ccc(F)cc2)CC1,-6.59,-6.59*
CCCc1cc(=O)[nH]c(Nc2ccc(Cl)cc2)n1,.,i
CC1(CCC(=O)N2CCCC(N3CCN(c4cccc(C(F)(F)F)c4)CC3)C2)CC1 (centres undefined),.,i
Cc1cc(C)c(NC(=O)CCN2C(=O)c3ccccc3S2(=O)=O)c(C)c1,1.08,i
COc1ccc(N2CC(C(=O)Nc3cc(C)ccn3)CC2=O)cc1 (centres undefined),0.94,i
CC(=O)N1N=C(N)SC1(C)C,.,i
CC(C)CCN1CCN(Cc2nc3c(s2)CCCC3)CC1CCO (centres undefined),.,i
O=C(NCc1ccc(Cl)cc1)c1noc2c1CCCC2,-6.47,-6.47*
O=C1CC(c2ccccc2)CC(O)=C1C=NCc1ccccc1Cl (centres undefined),.,i
Cc1cccc(OC(=O)Cn2c(C(F)(F)F)nc3ccccc32)c1,0.08,i
CCOC(=O)C1=NN(C(=O)c2cccc(Br)c2)C(O)(C(C)(C)C)C1 (centres undefined),21.7*,i
O=C(Nc1ccc(F)c(F)c1)c1ccc(F)c(S(=O)(=O)N2CCC3(CC2)OCCO3)c1,5.44*,i
Cc1ccsc1/C=C1/SC(N2CCOCC2)=NC1=O,0.11,i
CCCN(C(=O)CSCc1ccccc1C)c1c(N)n(Cc2ccccc2)c(=O)[nH]c1=O,0.98,i
SMILES,KCNQ2 pot,KCNQ2 block
O=C1c2ccsc2SCCN1Cc1c(Cl)cccc1Cl,-6.65,-6.65*
O=C(Oc1ccc(Br)cc1C(=O)/C=C/c1ccccc1F)c1ccco1,-7.16,-7.16*
Cn1c(NCc2cc(Br)ccc2O)nc2ccccc21,0.81,i
Cc1ccc(C)c(OCc2nc3ccccc3[nH]2)c1,.,i
Cc1nn2c(-c3ccc(S(=O)(=O)N4CCN(C)CC4)o3)nnc2c2ccccc12,.,i
COc1cccc(-c2nc(N3CCCCC3C)c3ccccc3n2)c1O (centres undefined),-6.81,-6.81*
O=C(NCC(c1ccco1)N1CCc2ccccc2C1)c1ccccc1Br (centres undefined),.,i
CCOC(=O)CC1(NC(=O)C2CCC(=O)N(C3CC3)C2)CCCCC1 (centres undefined),.,i
Cc1ccc(-c2nc3ccccc3c(=O)n2NC(=O)COc2ccccc2)cc1,-6.83,-6.83*
CN(CC(=O)NNC(=O)Cc1ccccc1F)S(=O)(=O)c1ccc(Cl)cc1,.,i
O=C(O)CC(C(=O)Nc1ccc(Cl)cc1)N1CCCCCC1 (centres undefined),.,i
CC(=O)c1c(C)[nH]c(C(=O)NCCc2c[nH]c3ccccc23)c1C,.,i
CCOc1ccc(-n2cc(-c3ccccc3)c3c(=O)[nH]cnc32)cc1,0.58,i
O=c1cc2c(nn1Cc1c(Cl)cccc1Cl)-c1ccccc1CC2,1.58,i
COC(=O)C(C)NC(=O)C12CC3CC(C1)CC(c1ccc(C)cc1)(C3)C2 (centres undefined),.,i
O=c1c2c(-c3cccs3)csc2ncn1-c1ccc(Br)cc1,.,i
Cc1cc(C)c(S(=O)(=O)Cc2ccccc2)c(Cl)n1,0.29,i
Cc1ccc(CNCC(O)(c2ccccc2)c2ccc(F)cc2)cc1 (centres undefined),.,i
O=C1c2ccccc2C(Nc2ccc(S(=O)(=O)N3CCCCCC3)cc2)N1c1ccccn1 (centres undefined),.,i
CCCc1nc(SCC(=O)Nc2ccccc2)c2c(=O)n(C)c(=O)n(C)c2n1,1.51,i
O=C(NCCc1ccccc1)c1ccccc1Cl,.,i
Cc1cccc(C)c1OCC(=O)NCc1ccccc1,-6.38,-6.38*
O=C(Nc1cccc(Cl)c1)N1N=CCC1c1ccccc1 (centres undefined),-6.15,-6.15*
